From PubChem BioAssay come the findings set out here.

Active and inactive are the calls of the source.

Assay [1] is described as follows: binders of probe aFSTL3 on microarray, primary screen, stem cell growth factor project, biochemical, small-molecule microarray, fluorescence 635/667 (AID 1064).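 Note: measures binding of the biotinylated anti-FSTL3 antibody to printed compounds.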 The following applies: higher = more signal.
The nature of assay [2]: binders from COS7 lysate, DM2A8 probe, primary screen, torsin A project, cell lysate, small-molecule microarray, fluorescence 635/667 (AID 1065). The note with it: higher = more signal, COS7 lysate expressing mutant human TOR1A.
A short description of assay [3]: binders of probe aFGF2 on microarray, primary screen, stem cell growth factor project, biochemical, small-molecule microarray, fluorescence 635/667 (AID 1067).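 Note: measures binding of biotinylated aFGF2 protein to printed compounds on slides; z-score merges feature fluorescence and signal-to-noise across triplicate slides.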 The note with it: higher = more signal.
The nature of assay [4]: binders of probe aFGF10 on microarray, primary screen, stem cell growth factor project, biochemical, small-molecule microarray, fluorescence 635/667 (AID 1071).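 Note: score merges 667 nm spot intensity and signal to noise from triplicate slides.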 The note with it: higher = more signal.
The target in assay [5] is Neurogenic locus notch homolog protein 2 (Homo sapiens) (UniProt Q04721). Nature of the assay: Notch2 binders on small-molecule microarrays, primary screen, biochemical, small-molecule microarray, 635 nm fluorescence, stem cell growth factors (AID 1073). The note with it: Notch2 binding, higher = more signal.
Assay [6] addresses Pro-neuregulin-1, membrane-bound isoform (Homo sapiens) (UniProt Q02297). Nature of the assay: NRG1 binders on small-molecule microarrays, primary screen, psychiatric disease protein project, biochemical, small-molecule microarray, fluorescence 635/667 (AID 1075).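 Note: score combines 667 nm spot fluorescence with signal to noise.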 The following applies: NRG1 binding, 635 nm fluorescence, higher = more signal.
Assay [7] concerns Neuregulin-1 EGF-like domain. Nature of the assay: binders of neuregulin-1 EGF-like domain, primary screen, biochemical, small-molecule microarray, 635 nm fluorescence (AID 1081).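 Note: binding of the protein to compounds printed on small-molecule microarray slides.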 The note with it: small-molecule microarray binding, higher = more signal.
Assay [8] can be described thus: FRG1 promoter luciferase signal modulators, primary screen, FRG1 inhibition for FSHD, cell-based, C2C12 myotubes, firefly/Renilla luciferase, luminescence (AID 1084). The note with it: higher = more signal, called active from +8 up or from −8 down.
Assay [9] can be described thus: binders of probe aFST on microarray, primary screen, stem cell growth factor project, biochemical, small-molecule microarray, fluorescence 635/667 (AID 1086).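 Note: score merges 667 nm fluorescence with signal-to-noise of each printed compound spot.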 The note with it: higher = more signal.
Assay [10] is described as follows: binders of probe aHhip on microarray, primary screen, stem cell growth factor project, biochemical, small-molecule microarray, fluorescence 635/667 (AID 1087).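 Note: score merges spot fluorescence at 667nm with spot signal to noise ratio.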 The note with it: higher = more signal.
Assay [11] concerns PRMT1 (protein arginine N-methyltransferase 1). Nature of the assay: PRMT1 binders on small-molecule microarrays, primary screen, biochemical, small-molecule microarray, 635 nm fluorescence (AID 1088).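 Note: binding of Prmt1 protein to compounds spotted on small-molecule microarray slides.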 The following applies: small-molecule microarray binding, higher = more signal.
The nature of assay [12]: yeast growth modulation, basal conditions, primary screen, YJM789 clinical isolate, OD600, 24 h (AID 1089).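 Note: growth of clinical yeast isolate S. cerevisiae YJM 789 seeded 1000 cells per well; test concentration not given here.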 The following applies: S. cerevisiae YJM789 growth, higher = more signal, called active from +8 up or from −8 down.
A short description of assay [13]: fission yeast growth modulation, primary screen, strain 972, OD600, 24 h, no modulator (AID 1090).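 Note: basal condition with compound alone and no growth modifier present; test concentration not given here.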 The following applies: S. pombe 972 growth, higher = more signal, called active from +8 up or from −8 down.
Assay [14] in a line: S. cerevisiae growth modulation with rapamycin, primary screen, strain BY4716, OD600, 96 h (AID 1091). Note: test concentration not given here. The following applies: higher = more signal, called active from +8 up or from −8 down.
The target of assay [15] is Torsin-1A-interacting protein 2 (Homo sapiens) (UniProt Q8NFQ8). Nature of the assay: LULL1 binders on small-molecule microarray, primary screen, cell lysate, human LULL1 lysate, 635/667 nm fluorescence (AID 1092).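 Note: probe is lysate of COS7 cells overexpressing human LULL1; score merges per-feature 667 nm fluorescence with signal-to-noise.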 The note with it: hLULL1 lysate binding, 635 nm fluorescence, higher = more signal.
Assay [16] can be described thus: E. coli growth modulation, two-sided OD650, primary screen, E. coli filamentation project, strain DRC41, 24 h (AID 1093).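 Note: MC1000 strain lacking acrAB efflux and sulA so SOS filamentation is blocked; test concentration not given here.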 The note with it: OD650, 24 h, higher = more signal, called active from +8 up or from −8 down.
Assay [17] can be described thus: small-molecule microarray binders of probe aLefty2, primary screen, biochemical, biotinylated probe, 635/667 nm fluorescence (AID 1094).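 Note: score merges spot fluorescence near 667 nm with spot signal-to-noise ratio.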 The note with it: higher = more signal.
Assay [18] relates to Noggin (protein binding on small-molecule microarray). Nature of the assay: Noggin binders on small-molecule microarray, primary screen, biochemical, 635/667 nm fluorescence (AID 1095).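 Note: score merges 667 nm feature fluorescence with signal to noise over triplicate slides.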 The following applies: 635 nm fluorescence, higher = more signal.
The target in assay [19] is Neurogenic locus notch homolog protein 3 (Homo sapiens) (UniProt Q9UM47). Nature of the assay: NOTCH3 binders on small-molecule microarray, primary screen, biochemical, 635/667 nm fluorescence (AID 1096). The note with it: NOTCH3 binding, 635 nm fluorescence, higher = more signal.
The nature of assay [20]: small-molecule microarray binders of probe aEGFR, primary screen, biochemical, biotinylated probe, 635/667 nm fluorescence (AID 1097).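 Note: probe is a biotinylated anti-EGFR antibody binding compounds printed on slides; score combines fluorescence near 667 nm and signal to noise of each spot.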 The note with it: higher = more signal.

Sequence of Neurogenic locus notch homolog protein 3 (Homo sapiens) (Q9UM47 whole entry, looked up): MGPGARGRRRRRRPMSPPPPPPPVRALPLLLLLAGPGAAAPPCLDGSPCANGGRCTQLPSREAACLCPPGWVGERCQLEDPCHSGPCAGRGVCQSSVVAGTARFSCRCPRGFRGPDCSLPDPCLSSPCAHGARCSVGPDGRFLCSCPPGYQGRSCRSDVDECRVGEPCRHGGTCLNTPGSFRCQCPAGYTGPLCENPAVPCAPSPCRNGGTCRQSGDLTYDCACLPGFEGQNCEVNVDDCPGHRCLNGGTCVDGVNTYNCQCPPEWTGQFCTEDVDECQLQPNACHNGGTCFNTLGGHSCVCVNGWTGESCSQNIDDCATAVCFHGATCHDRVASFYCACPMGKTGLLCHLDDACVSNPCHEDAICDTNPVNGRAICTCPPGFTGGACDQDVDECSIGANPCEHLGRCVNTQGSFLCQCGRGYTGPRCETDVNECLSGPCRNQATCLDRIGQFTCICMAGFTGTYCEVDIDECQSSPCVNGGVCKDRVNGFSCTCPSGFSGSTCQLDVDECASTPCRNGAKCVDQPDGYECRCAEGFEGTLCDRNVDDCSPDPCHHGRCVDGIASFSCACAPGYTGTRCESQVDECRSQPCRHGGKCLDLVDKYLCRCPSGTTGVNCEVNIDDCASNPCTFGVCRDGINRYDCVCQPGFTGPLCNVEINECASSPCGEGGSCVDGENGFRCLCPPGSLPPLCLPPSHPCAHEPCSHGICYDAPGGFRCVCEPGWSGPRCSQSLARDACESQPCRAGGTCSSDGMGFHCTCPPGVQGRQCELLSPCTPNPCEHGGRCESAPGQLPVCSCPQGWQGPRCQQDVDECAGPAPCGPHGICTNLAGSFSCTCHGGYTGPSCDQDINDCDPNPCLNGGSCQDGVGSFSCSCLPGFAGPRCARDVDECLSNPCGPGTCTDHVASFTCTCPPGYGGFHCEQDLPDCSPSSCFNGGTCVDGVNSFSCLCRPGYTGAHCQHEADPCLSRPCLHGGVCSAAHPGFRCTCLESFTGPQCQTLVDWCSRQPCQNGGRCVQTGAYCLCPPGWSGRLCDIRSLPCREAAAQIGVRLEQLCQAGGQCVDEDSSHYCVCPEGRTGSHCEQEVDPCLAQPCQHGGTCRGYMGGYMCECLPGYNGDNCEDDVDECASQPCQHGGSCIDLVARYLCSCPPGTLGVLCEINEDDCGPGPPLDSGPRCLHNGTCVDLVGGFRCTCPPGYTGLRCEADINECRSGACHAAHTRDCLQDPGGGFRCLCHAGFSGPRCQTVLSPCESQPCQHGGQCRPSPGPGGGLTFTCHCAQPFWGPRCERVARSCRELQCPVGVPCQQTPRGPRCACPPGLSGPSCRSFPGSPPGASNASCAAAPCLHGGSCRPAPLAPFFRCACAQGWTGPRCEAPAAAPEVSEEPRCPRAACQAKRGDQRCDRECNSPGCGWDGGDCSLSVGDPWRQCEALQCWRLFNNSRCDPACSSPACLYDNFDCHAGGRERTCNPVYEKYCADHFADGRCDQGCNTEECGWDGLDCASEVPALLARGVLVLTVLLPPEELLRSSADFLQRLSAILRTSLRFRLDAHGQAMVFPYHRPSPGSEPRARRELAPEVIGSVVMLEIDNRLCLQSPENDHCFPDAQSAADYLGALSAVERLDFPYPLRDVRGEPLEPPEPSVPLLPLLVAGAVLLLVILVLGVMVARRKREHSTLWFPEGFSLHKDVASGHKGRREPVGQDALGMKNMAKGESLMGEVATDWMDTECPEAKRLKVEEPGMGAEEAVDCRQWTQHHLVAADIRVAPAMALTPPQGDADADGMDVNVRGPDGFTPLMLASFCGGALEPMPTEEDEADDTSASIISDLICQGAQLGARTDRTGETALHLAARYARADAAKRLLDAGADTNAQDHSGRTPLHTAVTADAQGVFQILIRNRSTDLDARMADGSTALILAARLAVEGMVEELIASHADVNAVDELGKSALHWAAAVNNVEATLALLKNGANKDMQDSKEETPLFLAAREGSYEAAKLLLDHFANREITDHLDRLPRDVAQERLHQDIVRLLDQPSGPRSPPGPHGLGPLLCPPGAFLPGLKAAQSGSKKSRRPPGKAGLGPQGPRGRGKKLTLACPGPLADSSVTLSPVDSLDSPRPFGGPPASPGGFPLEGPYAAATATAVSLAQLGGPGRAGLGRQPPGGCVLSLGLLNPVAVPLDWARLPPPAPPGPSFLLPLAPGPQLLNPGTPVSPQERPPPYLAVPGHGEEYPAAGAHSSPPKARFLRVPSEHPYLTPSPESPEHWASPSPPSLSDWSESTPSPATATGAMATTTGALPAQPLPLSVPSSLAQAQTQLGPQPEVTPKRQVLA
Sequence of Torsin-1A-interacting protein 2 (Homo sapiens) (Q8NFQ8 whole entry, looked up): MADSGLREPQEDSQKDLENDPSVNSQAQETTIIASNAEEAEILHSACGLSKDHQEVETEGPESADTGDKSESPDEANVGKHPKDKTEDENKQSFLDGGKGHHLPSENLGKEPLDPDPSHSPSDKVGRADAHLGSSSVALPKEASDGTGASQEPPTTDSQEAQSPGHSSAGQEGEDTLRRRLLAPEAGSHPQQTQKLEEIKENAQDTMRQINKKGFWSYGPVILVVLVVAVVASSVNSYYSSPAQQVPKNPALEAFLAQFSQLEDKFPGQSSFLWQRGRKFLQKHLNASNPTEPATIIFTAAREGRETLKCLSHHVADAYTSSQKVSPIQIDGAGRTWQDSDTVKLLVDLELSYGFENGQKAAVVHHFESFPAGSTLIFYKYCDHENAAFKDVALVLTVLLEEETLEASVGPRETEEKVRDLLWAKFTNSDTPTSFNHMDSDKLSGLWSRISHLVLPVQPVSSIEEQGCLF
Sequence of Pro-neuregulin-1, membrane-bound isoform (Homo sapiens) (Q02297 whole entry, looked up, the tested form may be a part, canonical isoform): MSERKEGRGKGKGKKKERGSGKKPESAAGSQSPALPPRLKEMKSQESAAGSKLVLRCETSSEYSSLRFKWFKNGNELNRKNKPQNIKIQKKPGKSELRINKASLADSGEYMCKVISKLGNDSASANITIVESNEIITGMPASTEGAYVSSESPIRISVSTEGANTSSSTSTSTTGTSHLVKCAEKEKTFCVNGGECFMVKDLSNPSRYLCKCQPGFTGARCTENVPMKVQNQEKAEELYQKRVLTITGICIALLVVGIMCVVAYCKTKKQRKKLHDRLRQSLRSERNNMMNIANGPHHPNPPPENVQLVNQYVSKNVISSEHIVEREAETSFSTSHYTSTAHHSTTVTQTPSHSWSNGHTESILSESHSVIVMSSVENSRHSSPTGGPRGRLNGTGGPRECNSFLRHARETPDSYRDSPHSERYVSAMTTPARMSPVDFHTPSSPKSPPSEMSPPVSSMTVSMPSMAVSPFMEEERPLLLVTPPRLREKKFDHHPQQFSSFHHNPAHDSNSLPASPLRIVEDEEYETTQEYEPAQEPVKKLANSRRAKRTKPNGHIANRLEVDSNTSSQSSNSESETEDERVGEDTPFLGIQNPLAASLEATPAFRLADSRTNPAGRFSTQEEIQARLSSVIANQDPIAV

On to `COc1cccc(-c2cccc(=O)o2)c1`, for which the composite z-score was 0.782 in assay [1]; -0.387 in assay [2]; 0.338 in assay [3]; 0.143 in assay [4]; 0.0405 in assay [5]; 0.851 in assay [6]. Besides, the composite z-score in assay [7] is 0.322; in assay [9], 0.807; in [10], -0.236; in [11], 0.274; in [15] it was -0.33; in [17], 0.716. Further, the composite z-score was 0.335 in assay [18], -0.476 in assay [19] and 0.08 in assay [20]. Further, the z-score in assay [8] was 5.22 (inactive); in assay [12] it was -1.24 (inactive); in assay [13], -3.46 (inactive); in assay [14], 1.42 (inactive); in [16] it was 0.696 (inactive).

For the compound `CN(C)C(=O)[C@]1(Cc2ccccc2N=[N+]=[N-])N=C(c2ccc(OCCCO)cc2)O[C@@H]1c1ccccc1N=[N+]=[N-]`, the composite z-score amounted to 0.0009 in [1]; 0.827 in assay [2]; 0.0155 in assay [3]; 0.183 in [4]; 1.47 in assay [5]; 1.01 in assay [6]. In addition, the composite z-score was found to be 1.26 in assay [7]; 1.15 in assay [9]; 0.0373 in assay [10]; 1.55 in assay [11]; 3.2 in assay [15]; 0.191 in [17]. Also, the composite z-score was 0.923 in assay [18], 1.07 in assay [19] and -0.0111 in assay [20]. In addition, the z-score in assay [8] is -1.74 (inactive); in assay [12] it was -2.43 (inactive); in assay [13] it was -2.73 (inactive); in [14], 4.05 (inactive); in assay [16], 0.799 (inactive).

Consider `C=CCOC(=O)[C@H]1[C@@H]2C(=O)O[C@@H](c3ccccc3)[C@@H](c3ccccc3)N2[C@@H](c2ccc(OCCOC(=O)[C@H]3C[C@H]4C(=O)N[C@@H](CCCCNC(C)=O)C(=O)N4[C@H]3c3cccc(OCCO)c3)cc2)[C@]12C(=O)Nc1ccccc12`, for which the composite z-score is -0.0212 in assay [1]; 1 in assay [2]; -0.0723 in assay [3]; 0.732 in [4]; 0.279 in assay [5]; 0.786 in assay [6]. Moreover, the composite z-score in [7] was 1.11; in assay [9], -0.047; in assay [10], -0.0994; in assay [11], 1.55; in [15], 3.05; in [17], -0.0865. For the same compound, the composite z-score in assay [18] is 0.664; in [19], 0.879; in assay [20], -0.0996. Besides, the z-score in [8] is 1.12 (inactive); in [12] it was 0.17 (inactive); in [13], 1.11 (inactive); in assay [14], 2.59 (inactive); in [16] it was 0.272 (inactive).

Turning to `CCCCCCc1nc(-c2ccc(OC)nc2)cc2c1[Si](C(C)C)(C(C)C)O[C@H]2c1ccccc1`, the composite z-score in assay [1] is -0.16; in [2] it was -0.0924; in [3], 0.0131; in assay [4] it was 0.0809; in assay [5] it was 0.144; in assay [6], -0.384. The composite z-score in [7] was -0.821; in assay [9], -0.546; in assay [10] it was -0.146; in assay [11], 0.608; in [15], -0.4; in assay [17] it was -0.203. Besides, the composite z-score is 0.75 in assay [18], 0.783 in assay [19] and -0.0674 in assay [20]. Besides, the z-score in [8] is -0.566 (inactive); in assay [12], 0.493 (inactive); in assay [13], 0.993 (inactive); in assay [14] it was -0.226 (inactive); in assay [16], -0.995 (inactive).

As to `COC(=O)[C@@]1(Cc2ccc(OC)cc2)[C@H]2c3cc(C(=O)N(C)C)n(Cc4ccccn4)c3C[C@H]2CN1C(=O)c1ccccc1`, the composite z-score is 1.19 in assay [1]; 2.08 in assay [2]; 0.0395 in assay [3]; -0.175 in [4]; 1.4 in assay [5]; 2.35 in assay [6]. In addition, the composite z-score in assay [7] was 0.89; in assay [9], 0.852; in assay [10], 0.408; in [11], -1.12; in [15], 3.08; in assay [17], 0.282. Also, the composite z-score was -1.12 in assay [18], 0.0171 in [19] and -0.0355 in assay [20]. For the same compound, the z-score in assay [8] is 0.0734 (inactive); in assay [12], 0.0106 (inactive); in assay [13], 0.785 (inactive); in assay [14], 0.144 (inactive); in assay [16], -0.621 (inactive).

For `O=C(CS)NCCCCCCNC(=O)[C@@H]1C[C@@H]2C(=O)NCC(=O)N2[C@@H]1c1cccc(OCCO)c1`, the composite z-score is 0.35 in [1]; 0.024 in assay [2]; -0.0768 in assay [3]; -0.294 in assay [4]; -0.599 in assay [5]; 0.668 in assay [6]. Further, the composite z-score in assay [7] is 1.46; in assay [9], -0.528; in assay [10] it was -0.274; in assay [11], 1.01; in assay [15], 3.09; in assay [17], -0.327. Further, the figures for the composite z-score in [18], in [19] and in [20] were -0.07, 0.188 and -0.0662, respectively. The z-score in [8] is 0.688 (inactive); in [12], 0.309 (inactive); in assay [13] it was 0.156 (inactive); in assay [14] it was 0.616 (inactive); in [16], 0.456 (inactive).

For `CC(C)[Si](C#Cc1ccc(Oc2ccccc2)cc1)(O[Si](C#Cc1ccc(Oc2ccccc2)cc1)(C(C)C)C(C)C)C(C)C`, the composite z-score in assay [1] was -0.496; in assay [2], 0.253; in [3], -0.133; in assay [4] it was 0.967; in assay [5], 0.766; in [6], -0.0929. The composite z-score was 0.664 in assay [7]; -0.0273 in assay [9]; -0.0994 in assay [10]; 0.578 in assay [11]; 0.981 in [15]; -0.192 in assay [17]. Further, the composite z-score in assay [18] was 0.267; in [19], -0.0319; in assay [20], 0.0746. Further, the z-score in assay [8] was -0.421 (inactive); in assay [12], 1.8 (inactive); in assay [13], 0.267 (inactive); in assay [14], 4.06 (inactive); in assay [16] it was 1.06 (inactive).

Regarding `O=C(OCc1ccccc1)C1=CCC2c3[nH]c4ccccc4c3C(=O)C1N2S(=O)(=O)c1ccccc1[N+](=O)[O-]` (stereo not given), the composite z-score in assay [1] is -0.154; in [2], -0.0749; in assay [3], 0.105; in assay [4], 0.982; in assay [5], 1.7; in assay [6], 1.65. The composite z-score in assay [7] amounted to 1.19; in assay [9] it was 0.627; in assay [10] it was 0.0759; in [11], 1.52; in assay [15], 3.57; in assay [17] it was 0.0673. Besides, the composite z-score in [18] is 0.614; in assay [19], 1.03; in assay [20] it was -0.112. Besides, the z-score was -4.32 (inactive) in assay [8]; 0.802 (inactive) in [12]; 1.1 (inactive) in [13]; 7.14 (inactive) in assay [14]; -0.639 (inactive) in assay [16].

For `CC(C)NC(=O)[C@@H]1c2ccccc2C(=O)N(C2Cc3ccccc3C2)[C@H]1c1ccc(CO)cc1`, the composite z-score in [1] was 0.351; in assay [2] it was 0.329; in assay [3], -0.0234; in [4] it was 0.0799; in [5], 0.526; in assay [6], 0.634. In addition, the composite z-score in assay [7] was 0.998; in assay [9] it was 0.148; in [10] it was -0.131; in [11] it was 1.03; in [15] it was 2.33; in assay [17] it was -0.0491. Besides, the composite z-score is 0.0941 in assay [18], 0.436 in assay [19] and -0.126 in assay [20]. The z-score in [8] was -0.943 (inactive); in assay [12], -0.14 (inactive); in assay [13], -0.0232 (inactive); in [14], -0.377 (inactive); in assay [16], 1.28 (inactive).
